Experimental findings from PubChem BioAssay (NCATS) are described below.

Assay [1] can be described thus: Cell Viability - BJ (AID 421; calls by dose curve;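 further: potency means the concentration at half of the fitted maximal effect; cells exposed to compound for 40 hours at 37 °C before readout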). The conditions noted are these: BJ fibroblast viability, qHTS. The gist of the method: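 Normal human BJ foreskin fibroblasts, 1500/well in complete medium, treated 40 hr at 37 °C. Cellular ATP by CellTiter-Glo luminescence; normalized to DMSO and 100 uM tamoxifen, AC50 from Hill fit.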
Background: qHTS replaces the single test concentration by a dilution series.

The nature of assay [2]: Cell Viability - MRC5 (AID 434; calls by dose curve;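 further: potency means the concentration at half of the fitted maximal effect; potency reflects cytotoxicity seen as loss of intracellular ATP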). Conditions: MRC5 lung fibroblast viability, qHTS. The gist of the method:
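MRC5 normal human lung fibroblasts, 1500 cells/well, exposed to compound for 40 hr at 37 C. Cellular ATP was read by CellTiter-Glo luminescence; data normalized to DMSO and 100 uM tamoxifen, with AC50 from Hill fits.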

Assay [3] concerns the target Mitogen-activated protein kinase 10 (Mus musculus) (UniProt Q61831). As to the kind of experiment: JNK3 AlphaScreen Assay (AID 530; active means well fitted curve in either direction with a large enough effect, not every such curve was filed as active;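 further: kinase came from lysate of stimulated human HepG2 cells; signal reports phosphorylation of biotinylated GST-cJun 1-79 at Ser73 with 10 µM ATP; on the % scale 0 is the no-effect control and ±100 the full control effect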). The gist of the method:
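Pre-activated (IL-1β/TNFα) JNK3 in HepG2 lysates phosphorylates biotin-GST-cJun(1-79), 10 uM ATP; anti-phospho-cJun(Ser73) AlphaScreen read at room temperature, pH 7.6 Tris buffer. Compounds pre-incubated 15 min as titrations.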
On the technique in general: Bead proximity is the source of the signal in Alpha formats.

The nature of assay [4]: Cell Viability - N2a (AID 540). Further: nearly all actives have a fitted effect of over 45% in size. Further: potency means the concentration at half of the fitted maximal effect.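 On activity change, negative = cytotoxicity: plate controls were DMSO alone for no effect and tamoxifen control for full effect.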 Conditions: N2a mouse neuroblastoma cell viability; activity change, negative = cytotoxicity: at 92.2 µM (top of the series). The gist of the method:
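Luminescent ATP signal (CellTiter-Glo, 20 min at room temperature) served as the viability read-out after N2a cells were treated with compounds for 40 hours at 37 °C. Concentration-response data were fitted to the Hill equation for AC50.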

The nature of assay [5]: Cellular Toxicity (caspase-3) HepG2 (AID 654).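 Further: cells exposed to compound for 16 hours before reading; 0% = DMSO alone and 100% = caspase signal from 100 µM tamoxifen.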 The gist of the method:
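Cells plated 5 hr at 37 °C, compound added, incubated 16 hr at 37 °C. Caspase-Glo 3/7 reagent followed, 20 min at room temperature, then luminescence read. Activation scored as signal increase; AC50 from Hill fit.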

Assay [6] can be described thus: Cellular Toxicity (caspase-3) BJ (AID 658).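 Further: 0% = DMSO basal and 100% = 10 µM staurosporine.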 Summed up:
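BJ human foreskin fibroblasts, 1000 cells/well, treated 16 hours at 37 °C in complete medium; caspase 3/7 activity by Caspase-Glo luminescence after 1 hr at room temperature. Normalized to DMSO and 10 uM staurosporine; AC50 from Hill fits.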

The nature of assay [7]: Cellular Toxicity (caspase-3) MRC-5 (AID 659).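 Further: 0% = DMSO basal and 100% = 10 µM staurosporine.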 The gist of the method: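 MRC-5 human normal lung fibroblasts, 1500 cells/well, treated 16 h at 37 °C in complete medium. Caspase 3/7 measured by Caspase-Glo luminescence after 1 h at room temperature. Normalized to DMSO and 10 uM staurosporine; AC50 from Hill fit.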
Assay [8] can be described thus: Cellular Toxicity (caspase-3) Hek293 (AID 664).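 Further: cells exposed to compound for 16 h at 37 °C before readout.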 The conditions noted are these: HEK293 caspase-3 activation, DMSO = 0%, 100 µM tamoxifen = 100%; at 92.2 µM (top of the series). The gist of the method: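 Cells plated, 5 hr at 37 °C; compounds added; 16 hr at 37 °C; Caspase-Glo 3/7 reagent, 20 min RT; luminescence read. Activation expressed relative to DMSO and 100 uM tamoxifen, AC50 by Hill model.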

A short description of assay [9]: Cellular Toxicity (caspase-3) N2a (AID 665).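 Further: compound exposure lasted 16 h at 37 °C before readout.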 Summed up: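 N2a cells, 1500/well, 5 h settle at 37 °C; cpd 16 h, 37 °C; Caspase-Glo 3/7, 1 h RT; luminescence. Norm: DMSO = 0, 10 uM staurosporine = 100%. AC50, Hill fit.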
Assay [10] in a line: Cellular Toxicity (caspase-3) NIH 3T3 (AID 666).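 Further: caspase signal read after 16 h compound exposure; 0% = DMSO basal and 100% = 100 µM tamoxifen stimulation.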 The gist of the method:
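Luminescence from aminoluciferin released by caspase-3/7 cleavage of a peptide substrate served as read-out. Mouse fibroblast NIH 3T3 cells were exposed to compounds over a concentration range for 16 hours, and AC50 values came from standard Hill modelling.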

The target of assay [11] is Cytochrome P450 3A4 (Homo sapiens) (UniProt P08684). As to the kind of experiment: qHTS Assay for Inhibitors and Substrates of Cytochrome P450 3A4 (AID 884). Further: on the % scale 0 is the no-effect control and ±100 the full control effect; nearly all actives have a fitted effect of over 50% in size. The gist of the method: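 20 nM human CYP3A4 with 25 uM Luciferin-PPXE (at KM) in 200 mM KPO4, preincubated 10 min with compound; NADPH regeneration started a 60 min RT reaction. Luciferin detected by luminescence, normalized to 57 uM ketoconazole as full inhibition.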
Sequence of Cytochrome P450 3A4 (Homo sapiens) (P08684 whole entry, looked up): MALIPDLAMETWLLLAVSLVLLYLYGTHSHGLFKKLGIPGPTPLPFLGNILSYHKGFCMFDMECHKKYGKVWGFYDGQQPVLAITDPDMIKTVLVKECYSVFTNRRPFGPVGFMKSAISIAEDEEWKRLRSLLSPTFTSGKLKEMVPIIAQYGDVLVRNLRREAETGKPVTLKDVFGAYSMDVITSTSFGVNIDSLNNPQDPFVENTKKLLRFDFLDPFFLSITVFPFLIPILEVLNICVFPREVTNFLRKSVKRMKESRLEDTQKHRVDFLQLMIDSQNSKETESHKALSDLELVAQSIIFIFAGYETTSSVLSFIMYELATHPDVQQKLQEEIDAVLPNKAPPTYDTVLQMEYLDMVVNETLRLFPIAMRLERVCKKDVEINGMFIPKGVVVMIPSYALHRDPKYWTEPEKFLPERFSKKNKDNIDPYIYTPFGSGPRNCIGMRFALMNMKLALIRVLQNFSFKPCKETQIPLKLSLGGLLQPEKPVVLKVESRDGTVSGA

A short description of assay [12]: MultiTox-Fluor Cytotoxicity Assay - LYMP1-001 - Dead Cells (AID 946).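 Further: 0% = DMSO and 100% = tetraoctylammonium bromide.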 Summed up:
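LYMP1-001 lymphoblastoid cells (2500/well) treated 16 h at 37 C. Dead-cell protease cleavage of bis-AAF-R110 read at Ex/Em 485/520. Normalized to DMSO and 15 uM tetraoctylammonium bromide; AC50 from Hill fits.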

A short description of assay [13]: MultiTox-Fluor Cytotoxicity Assay - LYMP1-002 - Live Cells (AID 955). Further: on the % scale 0 is the no-effect control and ±100 the full control effect. The gist of the method:
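Read-out is live-cell protease activity (cell-permeant GF-AFC substrate, fluorescence Ex/Em=405/510), where a decrease indicates acute toxicity. Human lymphoblastoid cells were treated 16 hours at 37 C in a concentration series, and AC50 values came from standard Hill modelling.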

Assay [14] can be described thus: MultiTox-Fluor Cytotoxicity Assay - LYMP1-003 - Dead Cells (AID 961).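 Further: 0% = DMSO and 100% = tetraoctylammonium bromide; nearly all actives have a fitted effect of over 70% in size.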 The gist of the method:
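LYMP1-003 human lymphoblastoid cells (2500/well) exposed to compound 16 h at 37 C in complete medium; dead-cell protease read with bis-AAF-R110 fluorescence (Ex/Em 485/520) after 60 min at room temperature. Normalized to DMSO and 15 uM tetraoctylammonium bromide; AC50 from Hill fit.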

Assay [15] in a line: MultiTox-Fluor Cytotoxicity Assay - LYMP1-003 - Live Cells (AID 962).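 Further: 0% = DMSO only and full loss = 92 µM tetraoctylammonium bromide; cytotoxic hits lower the live-cell protease signal.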 The gist of the method:
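qHTS, 1536-well; 2500 cells/well LYMP1-003; 5 hr 37 C settle; cpd 16 hr 37 C; MultiTox-Fluor reagent 60 min RT; live-cell protease fluor. 405/510; Hill-fit AC50; tetraoctylammonium bromide pos. ctrl.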

Assay [16] can be described thus: Cell Viability - LYMP2-026 (AID 989).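 Further: cells exposed to compound for 24 h at 37 °C; on the % scale 0 is the no-effect control and ±100 the full control effect; nearly all actives have a fitted effect of over 50% in size.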 The gist of the method:
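Luminescent ATP signal (CellTiter-Glo, 30 min room temperature) measures viable lymphoblastoid cells after 24 hr compound treatment at 37 C. Decreased ATP reflects acute toxicity; AC50 values come from Hill-equation modeling.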

The nature of assay [17]: Cell Viability - LYMP1-002 - Assay at 24 hr (AID 993). Further: on the % scale 0 is the no-effect control and ±100 the full control effect. The gist of the method: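 Cells plated 2500/well, 5 hr 37 C; compounds added, 24 hr 37 C; CellTiter-Glo added, 30 min RT; luminescence read. Tetraoctylammonium bromide positive control. Hill-equation AC50.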
The nature of assay [18]: qHTS assay for small molecule agonists of retinoid X receptor alpha signaling (AID 588544). Conditions: HEK293T RXRa-UAS-bla, beta-lactamase reporter, 18 h; 530 nm emission.
The target of assay [19] is Peroxisome proliferator-activated receptor alpha (Homo sapiens) (UniProt Q07869). The assay can be described thus: qHTS assay for small molecule agonists of the peroxisome proliferator-activated receptor alpha (PPARalpha) signaling pathway (AID 651778). Further: % of control where 0% means no effect. The conditions noted are these: PathHunter PPARalpha complementation, chemiluminescence, 6 h; stronger effect = higher value. Summed up: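 Enzyme-fragment complementation assay in which ligand-bound PPARalpha translocates and forms an active enzyme that generates chemiluminescence. Cells were plated overnight, exposed to compound for 6 hr at 37 C, and then given detection reagent for 60 min at room temperature.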
Sequence of Peroxisome proliferator-activated receptor alpha (Homo sapiens) (Q07869 whole entry, looked up, the tested form may be a part): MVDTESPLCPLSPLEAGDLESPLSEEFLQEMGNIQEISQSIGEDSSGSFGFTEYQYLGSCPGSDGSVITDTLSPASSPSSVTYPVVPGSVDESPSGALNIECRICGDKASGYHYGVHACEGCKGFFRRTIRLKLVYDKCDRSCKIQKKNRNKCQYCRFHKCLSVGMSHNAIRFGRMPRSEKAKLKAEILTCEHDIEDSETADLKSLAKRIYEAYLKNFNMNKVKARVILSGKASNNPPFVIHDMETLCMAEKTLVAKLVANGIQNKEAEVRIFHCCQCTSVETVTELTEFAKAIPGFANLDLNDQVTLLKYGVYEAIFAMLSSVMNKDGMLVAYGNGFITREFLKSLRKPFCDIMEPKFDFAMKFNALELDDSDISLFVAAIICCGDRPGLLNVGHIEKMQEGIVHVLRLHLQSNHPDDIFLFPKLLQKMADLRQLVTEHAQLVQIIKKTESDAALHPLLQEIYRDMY

The nature of assay [20]: qHTS assay for cell viability of the p53RE-bla HCT-116 cell line (AID 743292). Further: on the % scale 0 is the no-effect control and ±100 the full control effect; nearly all actives have a fitted effect of over 55% in size. The gist of the method: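 CellSensor p53RE-bla HCT-116 cells (4,000/well) pre-incubated 5 h at 37 C, then exposed to compounds in DMSO for 16 h at 37 C. Viability read as ATP content by CellTiter-Glo luminescence after 30 min at room temperature.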

Several values for one entry are separate records, joined by “and”; a condition that tells them apart may be missing. Equal entries are not always repeated. Results filed as inconclusive are left out. Activity calls are given as the source filed them. Unless noted, the call rests on the fitted dose curve; in most records, active means well fitted curve in the direction sought with a large enough effect; inconclusive means small, poorly fitted or top-dose-only effect, or another doubt; inactive means no such curve, though single readings can be large; an effect the other way counts as inactive or inconclusive.

With `C[N+](=O)[O-]`, the Potency in [1] and in [2] was > 92 µM (inactive) each time. In addition, the Potency result in [3], in [4], in [10], in assay [11], in [14] and in assay [16] was “inactive” in each case. Also, the Potency result in [17] and in assay [20] was “inactive” in each case. The compound was classed as inactive in [5], in assay [6], in [7], in assay [9], in assay [12] and in assay [13]. Besides, the result in assay [15] was inactive. Further, the caspase-3 activation in assay [8] is -0.684% (inactive). Also, the max response is -4.73% in [18] and -2.13% (inactive) in [19].
As for `c1ccc(NNc2ccccc2)cc1`, the Potency in assay [1] and in [2] was > 92 µM (inactive) each time. Besides, the Potency result in [4], in assay [10], in [11], in [14], in assay [16] and in assay [17] was “inactive” in each case. For the same compound, in [20], the Potency entry was “inactive”. Also, the call in assay [5], in assay [6], in assay [7], in [9], in assay [12] and in assay [13] was inactive. Further, the result in assay [15] was inactive. For the same compound, the caspase-3 activation in assay [8] is -0.473% (inactive). The max response is -6.25% and -9.7% in [18]; -1.84% (inactive) and -2.39% (inactive) in assay [19].
Turning to `c1ccc(Nc2ccc(Nc3ccccc3)cc2)cc1`, the results for the Potency in [1], in assay [2] and in assay [4] were > 92 µM (inactive), > 92 µM (inactive) and 15.8 µM (active), respectively. The outcome in assay [5], in assay [6], in assay [7], in assay [9], in assay [12] and in [13] was inactive. Also, the compound was called inactive in [15]. The caspase-3 activation in assay [8] is -2.23% (inactive). For the same compound, the Potency entry in [10], in assay [11], in [14], in assay [16], in assay [17] and in assay [20] was “inactive” in each case. For the same compound, the max response in assay [18] is 0.613%; in assay [19], -0.732% (inactive).
